Results taken from PubChem BioAssay.
Calls of active or inactive are those of the source. Unless noted, the rule behind the calls is not given here.

Legend:
[1] = compound effects on lung adenocarcinoma cell viability – A549, calcein-AM fluorescence, 48 h, basal, profiling panel (AID 1162); settings: higher = more signal; note: test concentration not given here
[2] = compound effects on differentiated 3T3-L1 adipocyte viability – cell-based, 3T3-L1 adipocytes, calcein-AM fluorescence, 48 h, basal, profiling panel (AID 1163); settings: 3T3-L1 adipocytes viability, higher = more signal; note: test concentration not given here
[3] = compound effects on hepatocellular carcinoma cell viability – HepG2, calcein-AM fluorescence, 48 h, basal, profiling panel (AID 1164); settings: higher = more signal; note: test concentration not given here
[4] = compound effects on multiple myeloma cell viability – MM1S, calcein-AM fluorescence, 48 h, basal, profiling panel (AID 1165); settings: higher = more signal;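 note: viability of MM1S multiple myeloma cells under basal unstimulated conditions; test concentration not given here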
[5] = calcein-AM signal in unstimulated myeloma cells – cell-based, calcein-AM fluorescence, 48 h, PK04 Diversity Set, profiling panel (AID 1166); settings: RPMI8226 myeloma viability, higher = more signal;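 note: cells grown under basal conditions without added stimulus; test concentration not given here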
[6] = JC-1 mitochondrial signal, unstimulated HepG2 cells – cell-based, JC-1 fluorescence, 24 h, 100 nL compound, profiling panel (AID 1167); settings: HepG2 mitochondrial potential, higher = more signal; note: test concentration not given here
[7] = JC-1 mitochondrial signal, unstimulated adipocytes – cell-based, JC-1 fluorescence, 3T3-L1 adipocytes, 24 h, 100 nL compound, profiling panel (AID 1168); settings: JC-1 mitochondrial fluorescence, higher = more signal, called active from +8 up or from −8 down; note: test concentration not given here
[8] = JC-1 mitochondrial signal, unstimulated myeloma cells – cell-based, JC-1 fluorescence, RPMI8226, 24 h, 100 nL compound, profiling panel (AID 1169); settings: JC-1 mitochondrial potential fluorescence, higher = more signal; note: test concentration not given here
[9] = JC-1 mitochondrial signal, unstimulated MM1S myeloma – cell-based, JC-1 fluorescence, 24 h, 100 nL compound, profiling panel (AID 1170); settings: MM1S mitochondrial potential, higher = more signal; note: test concentration not given here
[10] = resazurin metabolic signal in A549 cells – cell-based, resazurin fluorescence, 24 h, PK04 Diversity Set, profiling panel (AID 1171); settings: A549 viability, higher = more signal, called active from +8 up or from −8 down; note: test concentration not given here
[11] = resazurin metabolic signal in HepG2 cells – cell-based, resazurin fluorescence, 24 h, PK04 Diversity Set, profiling panel (AID 1172); settings: HepG2 viability, higher = more signal; note: test concentration not given here
[12] = budding yeast growth changes without added modifier – OD600, strain BY4716, 24 h, basal condition, primary screen (AID 1173); settings: S. cerevisiae BY4716 growth, OD600, 24 h; higher = more signal, called active from +8 up or from −8 down
[13] = viability profiling in MM1S myeloma cells – cell-based, resazurin fluorescence, basal, 24 h, PK04 Diversity Set, profiling panel (AID 1174); settings: higher = more signal, called active from +8 up or from −8 down; note: test concentration not given here
[14] = molecular target: Dihydroorotate dehydrogenase (quinone), mitochondrial (Plasmodium falciparum (isolate 3D7)) (UniProt Q08210); test: inhibition of P. falciparum DHODH – biochemical, C-terminal His tag, absorbance 600 nm, primary screen (AID 1175); settings: PfDHODH enzyme, DCIP absorbance 600 nm; higher = more signal, called active from +8 up or from −8 down;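 note: recombinant parasite enzyme with a five histidine tag at its C terminus; test concentration not given here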
Dihydroorotate dehydrogenase (quinone), mitochondrial (Plasmodium falciparum (isolate 3D7)), sequence (Q08210 whole entry, looked up): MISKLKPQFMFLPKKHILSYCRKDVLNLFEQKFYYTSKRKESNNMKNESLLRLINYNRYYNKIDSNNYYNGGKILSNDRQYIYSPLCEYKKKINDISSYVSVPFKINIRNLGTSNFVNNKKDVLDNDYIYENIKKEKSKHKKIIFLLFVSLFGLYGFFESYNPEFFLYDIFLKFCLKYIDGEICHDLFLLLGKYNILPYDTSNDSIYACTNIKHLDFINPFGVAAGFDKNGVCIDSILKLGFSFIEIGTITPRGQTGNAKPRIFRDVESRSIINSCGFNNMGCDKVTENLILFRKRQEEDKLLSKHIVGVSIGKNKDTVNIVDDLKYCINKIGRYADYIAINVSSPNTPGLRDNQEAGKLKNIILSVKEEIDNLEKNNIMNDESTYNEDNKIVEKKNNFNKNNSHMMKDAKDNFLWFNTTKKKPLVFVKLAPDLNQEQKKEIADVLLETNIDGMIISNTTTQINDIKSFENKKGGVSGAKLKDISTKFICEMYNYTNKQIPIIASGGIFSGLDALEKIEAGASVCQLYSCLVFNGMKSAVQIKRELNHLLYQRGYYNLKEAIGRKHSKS

[15] = inhibition of PAO1 biofilm formation – strain PAO1, LB-PBS medium, absorbance 600 nm, primary screen (AID 1176); note: test concentration not given here; settings: P. aeruginosa PAO1 growth/biofilm, A600, 12 h; higher = more signal
[16] = growth modulation of vineyard yeast isolate – strain RM11-1a, OD600, basal, 24 h, primary screen (AID 1177);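 note: cultures grown under basal conditions with no added stressor; test concentration not given here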; settings: S. cerevisiae RM11-1a growth, OD600, 24 h; higher = more signal, called active from +8 up or from −8 down
[17] = growth of efflux-deficient E. coli DRC39 – strain DRC39, OD650, 24 h, E. coli filamentation inducers, primary screen (AID 1178);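 note: growth measured as culture turbidity by optical density at 650 nm; test concentration not given here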; settings: E. coli DRC39 acrAB, higher = more signal, called active from +8 up or from −8 down
[18] = growth of efflux-deficient E. coli DRC39 – strain DRC39, OD650, 48 h, E. coli filamentation inducers, primary screen (AID 1179);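 note: screen aims at cell division blockers that make cells filament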; settings: E. coli DRC39 delta-acrAB growth, higher = more signal, called active from +8 up or from −8 down
[19] = viability profiling in RPMI8226 myeloma cells – cell-based, resazurin fluorescence, basal, 24 h, PK04 Diversity Set, profiling panel (AID 1180); settings: higher = more signal;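 note: RPMI8826 multiple myeloma cell line at 5000 cells per well; test concentration not given here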
[20] = molecular target: E3 ubiquitin-protein ligase XIAP (Homo sapiens) (UniProt P98170); test: small molecules binding XIAP protein – biophysical, small-molecule microarray, fluorescence 635 nm, primary screen (AID 1181); settings: higher = more signal;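 note: score merges 667 nm emission and signal to noise over triplicate slides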
E3 ubiquitin-protein ligase XIAP (Homo sapiens), sequence (P98170 whole entry, looked up): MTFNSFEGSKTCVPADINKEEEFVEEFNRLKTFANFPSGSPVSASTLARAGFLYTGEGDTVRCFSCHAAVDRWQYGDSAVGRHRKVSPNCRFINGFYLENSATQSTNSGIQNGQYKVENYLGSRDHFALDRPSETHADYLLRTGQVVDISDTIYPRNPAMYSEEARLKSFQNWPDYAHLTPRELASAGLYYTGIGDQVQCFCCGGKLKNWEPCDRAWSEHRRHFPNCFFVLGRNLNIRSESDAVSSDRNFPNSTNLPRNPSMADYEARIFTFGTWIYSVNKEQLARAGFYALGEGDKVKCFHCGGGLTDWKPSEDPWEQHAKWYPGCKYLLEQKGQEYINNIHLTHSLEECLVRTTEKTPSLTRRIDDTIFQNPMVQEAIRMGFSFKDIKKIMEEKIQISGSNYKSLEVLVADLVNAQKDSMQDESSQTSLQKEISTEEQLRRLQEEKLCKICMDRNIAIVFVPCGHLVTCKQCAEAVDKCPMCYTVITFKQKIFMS

Row | SMILES | z-score [1] | z-score [2] | z-score [3] | z-score [4] | z-score [5] | z-score [6] | z-score [7] | z-score [8] | z-score [9] | z-score [10] | z-score [11] | z-score [12] | z-score [13] | composite z-score [14] | z-score [15] | z-score [16] | z-score [17] | z-score [18] | z-score [19] | composite z-score [20]
1 | CC(C)C(O)C1C=CC2C(=O)NC(=O)C2N1Nc1ccccn1 (stereo not given) | -0.188 | 0.258 | 0.0775 | 0.253 | 0.11 | 0.119 | -1.28 (inactive) | 0.231 | -0.0451 | -1.05 (inactive) | -0.984 | 0.754 (inactive) | -1.69 (inactive) | 0.48 (inactive) | 0.612 (inactive) | 0.696 (inactive) | -1.03 (inactive) | 0.125 (inactive) | -1.23 | 0.106
2 | O=C1C[C@@](C(=O)NCc2ccccc2)(c2ccc([N+](=O)[O-])cc2)[C@@H](c2ccc(CO)cc2)N1C1CCCCC1 | 0.691 | 1.34 | 2.22 | 0.406 | 0.956 | 2.33 | 1.58 (inactive) | -0.343 | 0.242 | -0.685 (inactive) | -0.563 | -0.517 (inactive) | -0.163 (inactive) | -1.58 (inactive) | -0.0654 (inactive) | -1.02 (inactive) | 0.639 (inactive) | 1.46 (inactive) | -0.0381 | -0.031
3 | CCCC[C@H]1OB(O)C[C@H]2C1=C(COc1ccccc1)C[C@H]1C(=O)C=CC(=O)[C@H]12 | 0.696 | -0.0337 | 0.176 | -3.27 | -3.25 | -1.59 | -0.201 (inactive) | -0.431 | -1.08 | 0.121 (inactive) | -0.149 | -5.19 (inactive) | -0.286 (inactive) | -0.973 (inactive) | 0.531 (inactive) | -0.179 (inactive) | 1.78 (inactive) | 0.715 (inactive) | 0.262 | 0.0264
4 | CCCNC(=O)[C@@]1(Sc2ccc(C)cc2)CC(=O)N(Cc2ccccc2Cl)[C@@H]1c1ccc(CO)cc1I | 1.43 | -0.139 | 1.01 | -1.9 | -1.67 | 0.377 | 0.667 (inactive) | -0.547 | -1.87 | 0.204 (inactive) | 0.766 | -4.16 (inactive) | -3.58 (inactive) | -0.139 (inactive) | 0.034 (inactive) | -0.641 (inactive) | 0.466 (inactive) | 1.01 (inactive) | -1.28 | -0.302
5 | C[C@@H]1ON(c2ccccc2)[C@H](c2ccccc2)[C@H]1C(=O)O | -0.0985 | 0.375 | -0.374 | -0.655 | 0.0402 | -0.246 | -0.212 (inactive) | -0.0601 | -0.599 | -0.236 (inactive) | 0.0656 | 0.0157 (inactive) | -0.0211 (inactive) | 0.341 (inactive) | 0.188 (inactive) | 0.058 (inactive) | -0.636 (inactive) | -1.02 (inactive) | 0.481 | -0.0343
6 | COCCOC(=O)N1C(=O)[C@@]2(c3ccccc31)[C@H](c1ccc(O)cc1)N1[C@H](c3ccccc3)[C@H](c3ccccc3)OC(=O)[C@H]1[C@@H]2C(=O)N1CCCCCCC1 | -0.438 | -0.688 | 0.313 | -0.474 | -1.26 | -1.25 | -1.07 (inactive) | 0.167 | 0.584 | -0.257 (inactive) | 0.0454 | -0.712 (inactive) | 0.0065 (inactive) | 0.161 (inactive) | 1.57 (inactive) | -0.122 (inactive) | -0.391 (inactive) | -1.88 (inactive) | 0.248 | 0.587
7 | C=C(CCCC)/C(=C/C[C@H](OC(=O)c1ccncc1)c1ccc(OCCO)cc1)c1cnc2ccccc2c1 | 1.09 | 0.464 | 0.014 | -2.55 | -0.499 | 1.98 | -0.689 (inactive) | -0.756 | -0.262 | 1.2 (inactive) | 1.08 | -1.28 (inactive) | -0.0114 (inactive) | -2.89 (inactive) | 0.391 (inactive) | 0.51 (inactive) | 0.709 (inactive) | 0.258 (inactive) | 1.04 | -0.122
8 | COCCOC(=O)N1C(=O)[C@@]2(c3cc(C#CCC(C(=O)OC)C(=O)OC)ccc31)[C@H](C(=O)Nc1nc3ccccc3s1)[C@H]1C(=O)O[C@H](c3ccccc3)[C@H](c3ccccc3)N1[C@@H]2c1ccc(OCCO)cc1 | 0.4 | 0.502 | 0.593 | -0.733 | 0.427 | -3.27 | 1.05 (inactive) | -0.708 | 0.327 | 1.42 (inactive) | 0.318 | 1.18 (inactive) | 0.961 (inactive) | -0.859 (inactive) | 2.54 (inactive) | 2.25 (inactive) | -0.0125 (inactive) | 0.972 (inactive) | -0.177 | 0.214
9 | C=CCOC(=O)[C@H]1[C@@H]2C(=O)O[C@@H](c3ccccc3)[C@@H](c3ccccc3)N2[C@@H](c2ccc(OCCOC(=O)[C@@H]3C[C@@H]4C(=O)N[C@@H](CCCCNC(C)=O)C(=O)N4[C@@H]3c3cccc(OCCO)c3)cc2)[C@]12C(=O)Nc1ccccc12 | -0.389 | 0.585 | -0.567 | -0.0545 | 0.879 | 1.24 | 2.61 (inactive) | -0.615 | -0.966 | -0.165 (inactive) | -0.16 | 1.19 (inactive) | 0.222 (inactive) | 0.277 (inactive) | 2.87 (inactive) | 1.52 (inactive) | 0.253 (inactive) | 0.0636 (inactive) | 0.147 | 0.0623
